Source: PubChem BioAssay
“And” between values parts separate entries of the source, which are not always exact repeats. Equal values may be shown once. The source made the active and inactive calls.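 How the source made its calls, unless noted: active means normalized viability below 100% at a tested concentration; inactive means the rest.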

Tests used:
[1] = compounds altering circadian rhythm period length – cell-based, LOPAC library, luminescence reporter (AID 2774; call rule not given here;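 further: values are relative to mean of DMSO wells on each plate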); details: circadian reporter cells, at 7 µM, actives lie on both sides
[2] = test system: Hepatitis C virus NS3 helicase; test: blockers of NS3h binding to ssDNA – biochemical, fluorescence polarization, LOPAC1280 library, primary screen (AID 687035; in the data active means inhibition above about 37%); details: Purified HCV NS3 helicase, Cy5-dT15 ssDNA binding fluorescence polarization; stronger effect = higher value; concentration not given here
[3] = Wnt pathway potentiators raising nuclear beta-catenin – imaging, WNT3A-conditioned medium, mouse C2C12, NPC library, primary screen (AID 1117326; in the data active means nuclear beta-catenin stimulation mostly above about 4.2%, no sharp cut-off; inactive means mostly below about 10%); details: stronger effect = higher value
[4] = stimulators of insulin release from INS-1E, primary screen, cell-based, 5 mM glucose, NPC library (AID 1117329;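 active means compound raises insulin release from rat beta cells at 5 mM glucose, no numeric limit stated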); details: rat INS-1E insulin secretion, at 10 µM, stronger effect = higher value
[5] = growth inhibition of GSK3B-pretreated HCT116 cells – cell-based, CellTiter-Glo, 0.2 to 20 µM (AID 1117336;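 active means compounds lowering colon cancer cell viability after pretreatment blocking the GSK3B kinase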); details: HCT116 viability after GSK3B inhibitor, at 20 µM, stronger effect = higher value
[6] = inhibition of endothelial tube formation, primary screen, imaging, VEGF stimulated, CD31 staining, tube area, NPC library (AID 1117340;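 active means compound that reduces growth-factor-driven endothelial tube area in a mixed cell culture, no cutoff stated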); details: VEGF-stimulated ADSC/ECFC co-culture, at 10 µM, stronger effect = higher value
[7] = GLP1 release stimulators, primary, NCI-H716, NPC library (AID 1117341;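 active means compound raises GLP1 secretion from the human gut endocrine cells, with no numeric limit stated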); details: NCI-H716 cells, at 10 µM, stronger effect = higher value
[8] = HCT116 colon cancer cell growth inhibition, primary screen, CellTiter-Glo luminescence, NPC library (AID 1117342;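 active means compounds that lower survival of HCT116 colon cancer cells in the luminescence readout, no numeric limit stated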); details: at 20 µM (top of the series)
[9] = reduced SW480 viability measured with CellTiter-Glo, NPC library, primary (AID 1117343;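 active means compounds that lower viability of the colon cancer cells in the luminescence readout, with no numeric limit stated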); details: CellTiter-Glo luminescence; at 20 µM (top of the series)
[10] = NPC library primary testing for decreased DLD-1 cell viability via CellTiter-Glo (AID 1117346;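 active means compounds that lower survival of DLD-1 colon cancer cells in the luminescence readout, no cutoff given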); details: DLD-1 viability, CellTiter-Glo luminescence; at 20 µM (top of the series)
[11] = test system: Aerobactin synthetase IucA (Klebsiella pneumoniae, hypervirulent); test: biochemical IucA inhibition screen of LOPAC library by absorbance (AID 1346212; call rule not given here;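 further: 100% = no compound wells and 0% = no enzyme wells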); details: IucA enzyme assay, absorbance (OD) readout; stronger effect = lower value;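 tested at 8 µM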
[12] = viability loss with induced miR-34 in A549 – imaging, A549 dox-inducible miR-34, nuclei and caspase counts, primary screen (AID 1347080;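 active means compounds whose cell count with miR-34 switched on is under 0.7 times the count with it off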); details: A549 miR-34 inducible, Hoechst nuclei count, 48 h
[13] = galactose survival enhancers in mitochondrial complex I cybrids – cell-based, galactose medium, ATP luminescence, primary screen (AID 1645843;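 active means z-score of at least 1.8 in each of two replicates, scored against plate mean and spread of sample wells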;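 further: positive z means more ATP and so rescue of galactose-driven cybrid death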); details: complex I mutant cybrid cells, 72 h, stronger effect = higher value
[14] = P. berghei load reduction in hepatocytes – cell-based, HepG2, luciferase luminescence, HepG2 viability, primary screen (AID 624349; in the data active means parasite load remaining mostly below about 12%, no sharp cut-off; inactive means mostly above about 10%;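 further: 100% = mean of DMSO negative control wells on the same plate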); details: P. berghei liver stage in HepG2, luciferase luminescence, concentration not given here; parasite load remaining: stronger effect = lower value; viability: measured here: HepG2 viability without parasites
[15] = MELAS cybrid and Rieske KO viability enhancers – cell-based, MELAS cybrids, Rieske KO mouse fibroblasts, CellTiter-Glo, primary screen (AID 1508586;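 active means mean z-score across replicates of 1.96 or higher in either the MELAS or the Rieske mutant cell line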;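 further: z relative to plate mean and SD of compound and empty wells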); details: low glucose
[16] = drug combination growth inhibition, ovarian cancer – cell-based, oncology-focused library, rucaparib conditional, profiling panel (AID 1508598); details: patient-derived ovarian cancer cells, CellTiter-Glo viability, 144 h, stronger effect = lower value
[17] = compounds altering viability of human ES cells (AID 493140; call rule not given here;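 further: cells exposed to compounds for four days before counting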); details: human embryonic stem cell survival screen; stronger effect = higher value
[18] = target: NAD(+) hydrolase SARM1 (Homo sapiens) (UniProt Q6SZW1); test: blocking NAD cleavage by SARM1 SAM-TIR – cell lysate, NAD-Glo luminescence (AID 1508614;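 active means compound whose remaining NAD level is above about 45 nM, limit read from the data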); details: SAM-TIR HEK293T lysate NADase, at 1 µM, stronger effect = higher value
[19] = measured here: relative caspase fold change +Dox/-Dox
[20] = measured here: total cells with miR-34 induction, stronger effect = lower value
[21] = measured here: total cells without miR-34 induction
[22] = stronger effect = lower value, cell number ratio, induced over uninduced
[23] = MELAS cybrid survival, CellTiter-Glo 48 h, stronger effect = higher value
[24] = Rieske KO mouse fibroblast survival, CellTiter-Glo 72 h

Chain of NAD(+) hydrolase SARM1 (Homo sapiens) (Q6SZW1 whole entry, looked up): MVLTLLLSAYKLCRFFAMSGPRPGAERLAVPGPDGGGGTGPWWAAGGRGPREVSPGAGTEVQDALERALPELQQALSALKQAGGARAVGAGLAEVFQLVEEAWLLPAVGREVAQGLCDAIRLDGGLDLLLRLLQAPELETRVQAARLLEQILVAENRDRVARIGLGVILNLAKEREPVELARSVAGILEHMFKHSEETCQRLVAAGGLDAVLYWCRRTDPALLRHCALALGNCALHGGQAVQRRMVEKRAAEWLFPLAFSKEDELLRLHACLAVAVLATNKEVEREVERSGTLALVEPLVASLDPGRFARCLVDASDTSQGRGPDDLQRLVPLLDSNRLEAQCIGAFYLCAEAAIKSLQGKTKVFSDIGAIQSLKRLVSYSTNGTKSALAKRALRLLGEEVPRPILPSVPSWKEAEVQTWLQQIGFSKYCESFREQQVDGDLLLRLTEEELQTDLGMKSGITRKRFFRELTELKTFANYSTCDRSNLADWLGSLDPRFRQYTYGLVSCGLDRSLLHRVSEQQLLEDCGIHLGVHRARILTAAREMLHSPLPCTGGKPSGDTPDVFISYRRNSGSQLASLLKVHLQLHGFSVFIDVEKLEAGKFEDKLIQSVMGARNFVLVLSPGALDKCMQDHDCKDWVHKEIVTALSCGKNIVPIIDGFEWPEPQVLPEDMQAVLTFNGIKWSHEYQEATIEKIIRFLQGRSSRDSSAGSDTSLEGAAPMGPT

Cc1ccc(S(=O)(=O)N[C@@H](CCCCN)C(=O)CCl)cc1
1.42 and 1.58: fold change [12, 19]
9040 and 5750: cell count [12, 20]
0%: nuclear beta-catenin stimulation ([3]; stimulation, at 2 µM)
9130 and 5960: cell count [12, 21]
inactive: period change [1] 0 h | inhibition [2] -3% | nuclear beta-catenin stimulation ([3]; at 10 µM) 2.3% | insulin secretion stimulation [4] 0.9% | viability decrease [5] -9.5% | tube area decrease [6] 13% | GLP1 secretion stimulation [7] -1.9% | inhibition of viability [8] -8.6% | viability decrease (inhibition) [9] 12.5% | viability decrease (inhibition) [10] -7% | remaining activity [11] 114% | fold change ([12]; stronger effect = lower value) 0.989 and 0.965 | z-score [13] -0.59

Clc1cccc(SC2CCNCC2)n1
8400: cell count [12, 21]
2%: nuclear beta-catenin stimulation ([3]; stimulation, at 2 µM)
inactive: nuclear beta-catenin stimulation ([3]; at 10 µM) 1% | insulin secretion stimulation [4] 4.8% | viability decrease [5] -32% | tube area decrease [6] 5.5% | GLP1 secretion stimulation [7] 0.9% | inhibition of viability [8] 11.5% | viability decrease (inhibition) [9] 17.2% | viability decrease (inhibition) [10] -11.3% | fold change [12, 22] 1.01 | z-score [13] -0.34
0.88: fold change [12, 19]
8450: cell count [12, 20]

O=C1NCN(c2ccccc2)C12CCN(CC1COc3ccccc3O1)CC2 (stereo not drawn)
0.8%: nuclear beta-catenin stimulation ([3]; stimulation, at 2 µM)
9350 and 9690 and 10800: cell count [12, 21]
9490 and 8620 and 9600: cell count [12, 20]
inactive: period change [1] 0.005 h | parasite load remaining [14] 34.8% | inhibition [2] -6% | nuclear beta-catenin stimulation ([3]; at 10 µM) -0.5% | insulin secretion stimulation [4] 1.2% | viability decrease [5] -65.9% | tube area decrease [6] 5.4% | GLP1 secretion stimulation [7] 0.9% | inhibition of viability [8] 17.3% | viability decrease (inhibition) [9] 28.7% | viability decrease (inhibition) [10] 3.2% | remaining activity [11] 93.6% | fold change ([12]; stronger effect = lower value) 1.02 and 0.89 and 0.887 | z-score [15, 23] 0.415 | z-score [13] 0.48 and 0.105 and 0.78
103%: viability [14]
1.51: z-score [15, 24]
1.92 and 0.981 and 1.04: fold change [12, 19]

Cn1c(CCCC(=O)O)nc2cc(N(CCCl)CCCl)ccc21
-0.135: z-score [15, 24]
active: tube area decrease [6] 44.6% | viability ([16]; at 0.00122 µM, OCI-C5x cells, with rucaparib 10 µM, 100% = cells with rucaparib alone) 97.3% | viability ([16]; at 0.00122 µM, OCI-C5x cells, without rucaparib) 99.1% | viability ([16]; at 0.00122 µM, OCI-P5x cells, with rucaparib 20 µM, 100% = cells with rucaparib alone) 99.9% | viability ([16]; at 0.0195 µM, OCI-C5x cells, without rucaparib) 99.7% | viability ([16]; at 0.0195 µM, OCI-P5x cells, with rucaparib 20 µM, 100% = cells with rucaparib alone) 93.4% | viability ([16]; at 0.0781 µM, OCI-C5x cells, without rucaparib) 97.6% | viability ([16]; at 0.0781 µM, OCI-P5x cells, with rucaparib 20 µM, 100% = cells with rucaparib alone) 92.7% | viability ([16]; at 0.0781 µM, OCI-P5x cells, without rucaparib) 96.4% | viability ([16]; at 0.313 µM, OCI-P5x cells, with rucaparib 20 µM, 100% = cells with rucaparib alone) 95% | viability ([16]; at 0.313 µM, OCI-P5x cells, without rucaparib) 74.7% | viability ([16]; at 1.25 µM, OCI-C5x cells, without rucaparib) 97.4% | viability ([16]; at 1.25 µM, OCI-P5x cells, with rucaparib 20 µM, 100% = cells with rucaparib alone) 92.4% | viability ([16]; at 1.25 µM, OCI-P5x cells, without rucaparib) 79.4% | viability ([16]; at 5 µM, OCI-C5x cells, without rucaparib) 93% | viability ([16]; at 5 µM, OCI-P5x cells, with rucaparib 20 µM, 100% = cells with rucaparib alone) 80.1% | viability ([16]; at 5 µM, OCI-P5x cells, without rucaparib) 84.8%
8630 and 6450: cell count [12, 20]
0.9%: nuclear beta-catenin stimulation ([3]; stimulation, at 2 µM)
0.645 and 1.16: fold change [12, 19]
inactive: inhibition [2] -4% | nuclear beta-catenin stimulation ([3]; at 10 µM) 3% | insulin secretion stimulation [4] 0.9% | viability decrease [5] -12.4% | GLP1 secretion stimulation [7] -0.7% | inhibition of viability [8] 6.5% | viability decrease (inhibition) [9] 18.4% | viability decrease (inhibition) [10] -5.7% | fold change ([12]; stronger effect = lower value) 1.1 and 0.89 | z-score [15, 23] -0.517 | viability ([16]; at 0.000305 µM, OCI-C5x cells, with rucaparib 10 µM, 100% = cells with rucaparib alone) 103% | viability ([16]; at 0.000305 µM, OCI-C5x cells, without rucaparib) 107% | viability ([16]; at 0.000305 µM, OCI-P5x cells, with rucaparib 20 µM, 100% = cells with rucaparib alone) 107% | viability ([16]; at 0.000305 µM, OCI-P5x cells, without rucaparib) 101% | viability ([16]; at 0.00122 µM, OCI-P5x cells, without rucaparib) 102% | viability ([16]; at 0.00488 µM, OCI-C5x cells, with rucaparib 10 µM, 100% = cells with rucaparib alone) 104% | viability ([16]; at 0.00488 µM, OCI-C5x cells, without rucaparib) 104% | viability ([16]; at 0.00488 µM, OCI-P5x cells, with rucaparib 20 µM, 100% = cells with rucaparib alone) 103% | viability ([16]; at 0.00488 µM, OCI-P5x cells, without rucaparib) 109% | viability ([16]; at 0.0195 µM, OCI-C5x cells, with rucaparib 10 µM, 100% = cells with rucaparib alone) 105% | viability ([16]; at 0.0195 µM, OCI-P5x cells, without rucaparib) 100% | viability ([16]; at 0.0781 µM, OCI-C5x cells, with rucaparib 10 µM, 100% = cells with rucaparib alone) 109% | viability ([16]; at 0.313 µM, OCI-C5x cells, with rucaparib 10 µM, 100% = cells with rucaparib alone) 104% | viability ([16]; at 0.313 µM, OCI-C5x cells, without rucaparib) 101% | viability ([16]; at 1.25 µM, OCI-C5x cells, with rucaparib 10 µM, 100% = cells with rucaparib alone) 124% | viability ([16]; at 5 µM, OCI-C5x cells, with rucaparib 10 µM, 100% = cells with rucaparib alone) 106% | z-score [13] 0.31
7880 and 7250: cell count [12, 21]

NCC1(CC(=O)O)CCCCC1
103% and 169%: viability [14]
inactive: period change [1] -0.07 h | survival [17] 2.25 | parasite load remaining [14] 131% and 58.8% | inhibition [2] -6% | nuclear beta-catenin stimulation ([3]; at 10 µM) 1% | insulin secretion stimulation [4] -1.1% | viability decrease [5] -8.75% | tube area decrease [6] 20.1% | GLP1 secretion stimulation [7] -1.7% | inhibition of viability [8] -3.4% | viability decrease (inhibition) [9] -3.2% | viability decrease (inhibition) [10] -8.35% | remaining activity [11] 98.6% | z-score [15, 23] 0.467 and -0.335 | remaining NAD [18] 10 nM | z-score [13] 0.26 and 0.88
-0.399 and 0.119: z-score [15, 24]
2.1%: nuclear beta-catenin stimulation ([3]; stimulation, at 2 µM)

CN1[C@@H]2CC[C@H]1CC(OC(=O)c1cc(Cl)cc(Cl)c1)C2 (stereo partly drawn)
3.7%: nuclear beta-catenin stimulation ([3]; stimulation, at 2 µM)
active: viability decrease [5] 59.7% | inhibition of viability [8] 87.1% | viability decrease (inhibition) [9] 63.5% | viability decrease (inhibition) [10] 85.1%
inactive: nuclear beta-catenin stimulation ([3]; at 10 µM) 5.5% | insulin secretion stimulation [4] 14.4% | tube area decrease [6] 2.2% | GLP1 secretion stimulation [7] 13.6% | remaining activity [11] 96.1%

Cc1cccc(C)c1NC(=O)CN1CCCC1=O
10700 and 8710: cell count [12, 20]
0.685: z-score [15, 24]
11000 and 9380: cell count [12, 21]
1.2 and 0.724: fold change [12, 19]
inactive: inhibition [2] -5% | nuclear beta-catenin stimulation ([3]; at 10 µM) -1.9% | insulin secretion stimulation [4] 1.6% | viability decrease [5] 0.1% | tube area decrease [6] -2.5% | GLP1 secretion stimulation [7] -2.4% | inhibition of viability [8] 0.2% | viability decrease (inhibition) [9] 0.5% | viability decrease (inhibition) [10] -10.5% | remaining activity [11] 106% | fold change ([12]; stronger effect = lower value) 0.975 and 0.928 | z-score [15, 23] -0.209 | remaining NAD [18] 10 nM | z-score [13] 0.43
0.9%: nuclear beta-catenin stimulation ([3]; stimulation, at 2 µM)

O=C(O)c1ccc2[nH]cc(CCCCN3CC=C(c4ccccc4)CC3)c2c1
1.13: fold change [12, 19]
9380: cell count [12, 21]
8600: cell count [12, 20]
active: tube area decrease [6] -17.1%
inactive: nuclear beta-catenin stimulation ([3]; at 10 µM) -0.5% | insulin secretion stimulation [4] 2.5% | viability decrease [5] 5.1% | GLP1 secretion stimulation [7] -2% | inhibition of viability [8] 18.8% | viability decrease (inhibition) [9] -17.9% | viability decrease (inhibition) [10] -14.3% | fold change [12, 22] 0.916 | z-score [13] -0.035
-1.8%: nuclear beta-catenin stimulation ([3]; stimulation, at 2 µM)
